Among the data in PubChem BioAssay (NCATS) are Potency values, retold here.

Each structure is given as a SMILES string. Inconclusive results are not listed. Where a call stands in place of a potency, no number is given. Active and inactive are the calls of the source. The call rests on the fitted dose curve.
Potency means the concentration at half of the fitted maximal effect.

The assay in a line: Natriuretic polypeptide receptor (hNpr1) antagonism - Pilot counterscreen GloSensor control cell line (AID 1347045). Particulars: HEK293 cGMP GloSensor cells, SNP-stimulated luminescence, 20 min; series mostly up to 38.3 µM. On the procedure:
F. Fan, B. F. Binkowski, B. L. Butler, P. F. Stecha, M. K. Lewis, K. V. Wood, Novel genetically encoded biosensors using firefly luciferase. ACS Chem Biol 3, 346-351 (2008).
PROTOCOL TABLE (as described by Inglese J, Shamu CE and Guy RK. 2007)
SEQUENCE No. (e.g., 1, 2, 3, etc.); […] (e.g., Cells, Incubation, Reagent, etc.); VALUE and DESCRIPTION.
1. Cells. Seed 1500 HEK293 cGMP-sensor cells per well in 4uL into Greiner 1536-well white/solid bottom high base, TC plates.
2. Incubation. Incubate plated cells at 37C in 5% CO2, 95% RH overnight.
3. Reagent. Add 1uL per well GloSensor reagent from Promega (2% final concentration) or CO2 independent media vehicle control to respective columns of Greiner 1536-well plates.
4. Incubation. Incubate plated cells at room temperature for 2 h, protect from light.
5. Compounds. Library compounds and DMSO vehicle control added at 23nL per well, transferred by Pin Tool.
6. Incubation. Incubate plated cells for 30 min. at room temperature, protect from light.
7. Detector. GloSensor baseline pre-read luminescence measured using CCD-based camera (Viewlux).
8. Compound. Add 1uL of sodium nitroprusside (SNP) to 50 uM final concentration to stimulate soluble guanylyl cyclase (GC) or CO2 independent media as vehicle control.
9. Incubation. Incubate treated cells at room temperature for 20 min., protect from light.
10. Detector. GloSensor post-SNP luminescence measured using CCD-based camera (Viewlux).
NOTES (numbers refer to Sequence numbers above; values are from representative experiments)
1. HEK293 cells expressing GIP/pGS-40F were grown to 85-95% confluence (48-72 h) in T175 culture flasks (CO2 independent media supplemented with 10% FBS, 1% Pen/Strep antibiotics, and 1 ug/mL puromycin). Trypsinize and harvest cells from T175 culture flasks and filter through 40 um cell strainer. Cells counted with Invitrogen Countess (30,000,000 - 50,000,000 cells/flask).
2. Cells incubated for 24 h. at 37C in 95% RH incubator with metal lid having gas-exchange holes.
3. Prepare GloSensor Reagent (Promega): Reconstitute GloSensor luciferase substrate by adding 8.2mL Hepes buffer to 250mg substrate, mix well, protect from light and stored at -80C. Prepare a fresh 12% GloSensor solution in CO2 independent supplemented plating media (see above). Mix well and store at ambient temperature, protected from light. 1uL 12% GloSensor Luciferase Reagent added (2% final concentration) to respective columns of 9 x 1536-well Greiner plate with BioRaptr, 1uL CO2 independent plating media added to respective columns as vehicle control with BioRaptr.
4. Cells incubated for 2 h. at ambient temperature, protected from light with metal lid having gas-exchange holes.
5. 23nL of LOPAC128 library compounds (7 plates) or DMSO vehicle control transferred to 9 Greiner white/solid bottom high base, TC plates in 7 interplate 1:5 titrations (see Yasgar, A. et al. 2008) with Pintool. Two of the 9 plates are DMSO-only in compound field at beginning and end of compound library-treated plates.
6. Cells incubated for 30-50 min. at ambient temperature protected from light with metal lid having gas-exchange holes.
7. Read GloSensor + Antagonist/Compound baseline Luminescence on the ViewLux [Exposure, 30 s; Gain, High; Speed, Slow; Binning, 2X]
8. SNP solution prepared at 500 mM (in H2O) stock concentration. From this a working dilution was prepared at 300 uM in CO2 Independent media. 1uL of 300 uM SNP (50 uM final concentration) or CO2 Independent media vehicle control dispensed into respective columns of 9 x Greiner 1536-well white/solid bottom, tissue culture plates with BioRaptr.
9. Cells incubated for 20 min. at ambient temperature, protected from light with metal lid having gas-exchange holes.
10. Read final luminescence on the ViewLux. [Exposure, 30 s; Gain, High; Speed, Slow; Binning, 2X.]
[…]
`N[C@@H](Cn1ccc(=O)c(O)c1)C(=O)O`: the Potency entry is “inactive”.

Take `C[N+](C)(C)CCO`: the Potency result is “inactive”.

Turning to `CN(C)c1cc2c(Nc3ccc4c(cnn4Cc4ccccc4)c3)ncnc2cn1`, the Potency result is “inactive”.

For the compound `Cn1cnc2c(NCc3ccccc3)nc(NCCO)nc21`, the Potency result is “inactive”.

For the compound `COC(=O)C1=CO[C@@H](O)[C@@H]2C(CO)=CC[C@H]12`, the Potency entry is “inactive”.

For `O=C1NC(c2cccc([N+](=O)[O-])c2)=CCN1c1ccccc1O`, the Potency entry is “inactive”.

On to `COc1cccc2c1[C@@H]1CN(CCCCn3c(=O)[nH]c4c(sc5ncc(-c6ccccc6)nc54)c3=O)C[C@@H]1CO2`, for which the Potency result is “inactive”.

With `CC(C)N(CCC(=O)c1ccc2ccccc2c1)Cc1ccccc1`, the Potency was 13.1 µM (active).

With `Nc1ncnc2n[nH]c(Nc3ccc(F)cc3)c12`, the Potency result is “inactive”.

Regarding `COc1ccccc1N1CCN(CCN2C(=O)CC3(CCCC3)CC2=O)CC1`, the Potency result is “inactive”.

In the case of `Cc1nn(-c2ccccc2)c(C)c1/C=N/N1CCN(Cc2ccccc2)CC1`, the Potency entry was “inactive”.

As for `NC(N)=NCCCCN=C(N)N`, the Potency entry was “inactive”.

As to `Brc1ccc([C@H]2CN3CCSC3=N2)cc1`, the Potency entry was “inactive”.
